Where a name gives a salt, the structure may show the parent alone.
test system: Danio rerio larvae (5 dpf); assay: combined optomotor response (time in upper well half, down vs up moving lines, periods 7-14) minus DMSO control (percentage points); higher = stronger optomotor response than DMSO larvae; conditions: 10 µM; exposure time: 3 h pre-incubation + 3 h imaging

Point of comparison: `CC[C@@H](C(N)=O)N1CCCC1=O` [Levetiracetam], combined optomotor response 7.27. Against it:
- CN1C[C@H](C(=O)N[C@]2(C)O[C@@]3(O)[C@@H]4CCCN4C(=O)[C@H](Cc4ccccc4)N3C2=O)C[C@@H]2c3cccc4[nH]cc(c34)C[C@H]21 [Dihydroergotamine mesylate] — higher, 13.2
- C=CCN1C[C@H](C(=O)N(CCCN(C)C)C(=O)NCC)C[C@@H]2c3cccc4[nH]cc(c34)C[C@H]21 [Cabergoline] — lower, -6.92
- COc1cc2c(cc1OC)C1CC(=O)C(CC(C)C)CN1CC2 (stereo unspecified) [Tetrabenazine] — lower, -0.321
- N[C@@H]1C[C@H]1c1ccccc1 [Tranylcypromine hydrochloride] — higher, 9.38
- C=C1C[C@@H]2[C@H](CC[C@]3(C)C(=O)CC[C@@H]23)[C@@]2(C)C=CC(=O)C=C12 [Exemestane] — lower, 3.71
- CCN(C)C(=O)Oc1cccc([C@H](C)N(C)C)c1 [Rivastigmine tartrate] — lower, 4.19
- Cc1cccc([C@H](C)c2c[nH]cn2)c1C [Dexmedetomidine hydrochloride] — lower, -11.4
- CC(O)(CS(=O)(=O)c1ccc(F)cc1)C(=O)Nc1ccc(C#N)c(C(F)(F)F)c1 (stereo unspecified) [Bicalutamide] — lower, 0.551
- CC(C)C[C@H]1C(=O)N2CCC[C@H]2[C@]2(O)O[C@](NC(=O)[C@@H]3C=C4c5cccc6[nH]c(Br)c(c56)C[C@H]4N(C)C3)(C(C)C)C(=O)N12 [Bromocriptine mesylate] — lower, -10.1
- O=c1[nH]c2ccccc2n1C1CCN(CCCC(c2ccc(F)cc2)c2ccc(F)cc2)CC1 [Pimozide] — lower, -11

From the supplement of paper PMC9950053
